The text below walks through data of the supplement of paper PMC6555819.

The subject of the assay is VDR:RXRa (NR concentration 270 nM, RXRa partner concentration 90 nM). Nature of the assay: PBM binding z-score (relative to random genomic background probes); higher = stronger binding; sequences stand for … in GC…GCGATTGACAGCGTAGAATGAAGG
As for the experimental part: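 Protein-binding microarray (Agilent 4x180K custom design, double-stranded 60-nt probes: 5' GC cap, 34-nt variable region, 24-nt constant primer region; full probe sequence given). Purified or IVT nuclear receptor:RXRα heterodimers (3:1 NR:RXRα, mostly 270:90 nM) or homodimers were incubated for 1 h in PBS with 2% milk and no ligand, then detected with Alexa488 antibodies. Fluorescence from o1-orientation probes (~5 replicates averaged) was converted to z-scores against 500 random hg19 background probes. Variable regions are seed direct-repeat (DR0–DR5) sites, all their single-nucleotide variants and half-site ablations.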
Consider TCATATAGGTAATACATGTGAAAGTCGGCATCTA, for which the PBM binding z-score came out at 1.07.

With AGTCAAAGTTCACTAGGTACCGTAAGATTCAGCT, the PBM binding z-score is 4.35.

CATACAGGGTCAGCTAGTCCAGAGTAGGGACGGC gave a PBM binding z-score of 4.36.

On to CAAACTTGGTCAAGAGGTCAAAGTCCGCTTCCCG, for which the PBM binding z-score is 5.4.

CCTACTGCGCCATCAGGTCATTGATATCAACGTT: the PBM binding z-score stood at 2.07.

In the case of TCTCGGAGGACCCGAAAGGTCAGAGCTCGACATC, the PBM binding z-score came out at 2.45.

Sequence CCTACTGGGCTAAGGTCATTGATCAGTCAAAGCA registered a PBM binding z-score of 3.39.

Sequence TGTAGTTGGTCACGGAGGTCACACACGACGGGTA had a PBM binding z-score of 5.47.

In the case of TGAACGAGGTTATAAGATCAGGGAACGTTGCAAA, the PBM binding z-score is 0.923.

Take ACTAGCAGGCCAAGTTTGGGTCAGTCAAACAAAG: the PBM binding z-score turned out to be 0.056.

In the case of ATAATGAGGTTATACGTAGATCAGGGAAGAAAGT, the PBM binding z-score was found to be 1.95.

Regarding CCTAGTTGGTCTGGAGGTCACACACCGGATATGA, the PBM binding z-score is 4.03.

GCTAGTTGTTCAGTAAAAGGTCACACACCGGTCG had a PBM binding z-score of 3.93.

For the sequence CGAACTAGGACAAGGACAGTGAATCTCCGCACGC, the PBM binding z-score was -0.159.

With AACACAGGGTCATCGTAGGCCAGAGTACGCACAG, the PBM binding z-score amounted to 5.15.

In turn, CAAACTAGGTTAAGGTCAAAGTCGGTTTGTGCCA displayed a PBM binding z-score of 4.8.

In turn, ATATGTAGGTTATCTGGTCATTCAGTTTGCGCAT yielded a PBM binding z-score of 2.12.

The sequence ATATGTAGGTTGAGGGTCATTCAGGTTGGTTCGC registered a PBM binding z-score of 4.78.

CCGACTGGGGCAAGGTGACCATAACGCACAGCCA showed a PBM binding z-score of -0.586.

Turning to AGTCAAAGTTCATCTAGGTAACGTAAGATATGCT, the PBM binding z-score was 4.59.

ATATGTAGGTTATCGGCTCATTCAGTTTGCGCAT: the PBM binding z-score worked out at 0.802.

The sequence TCTAGCAGGCCAGAGGGTCGCTCAAGAGGTACGG displayed a PBM binding z-score of -0.181.

The sequence TCGAGTAGGTTAAGGGCATTCAGAATGGCGTCGA had a PBM binding z-score of 0.959.

For the sequence CTCGAAAGGACGGTTGAGGTGAGTATACGGATAA, the PBM binding z-score is -0.266.

Take TTCCCAAGGTGAAGGTCGTTGATCCCTCTGTAGA: the PBM binding z-score came out at 1.22.

Take CCTATTAGTTGACCATAAGGGCAACCGAAGCTCG: the PBM binding z-score came to 1.22.

With CGTCAATGTTCAAGGTAACGTAACAGAAAGCAGC, the PBM binding z-score was 0.0627.

Turning to TATACAGGGTCAAAGGCCAGGGTACGAATGTCGA, the PBM binding z-score worked out at 4.93.

As to ACTCGGAGGACAAAGGTCAGCGCTACGCCAGTGA, the PBM binding z-score was determined as 3.41.

The sequence CTTACTGGGCCACGAAAGGTCATTGATTCAGTGA displayed a PBM binding z-score of 4.64.

Sequence CTCGAAAGGTCCGTTGAGGTGAGTATACGGATAA yielded a PBM binding z-score of 0.243.

With ATATGTAGGTTATCGGGTCATTCGGTTTGCGCAT, the PBM binding z-score stood at 5.19.

Consider CCGACTGGGGCAAGGTTACCAAAACGCACAGCCA, for which the PBM binding z-score worked out at 0.129.

For CTACCAAGGTGAACAAGGTCGTTAATTACTATTC, the PBM binding z-score is 6.04.

For CCTAGCAGGCCGGGGTCACTCAAGCATTTCGCTT, the PBM binding z-score is 4.94.

For CCTAGTTGGTCAAGTTCACACACGCTATAGGTAC, the PBM binding z-score stood at 3.96.

TCATTTAGGTAAAGGTGAAAGTCGAACGATATGA yielded a PBM binding z-score of 1.23.

TCAGACAGGTGAAGGTAACTCAAGTACGCAGTCG came in with a PBM binding z-score of 1.12.

The sequence CAAACTAGGTCAAGGTCAAAGTCGGTTTGTGCCA registered a PBM binding z-score of 5.23.

For ACAGACAGGTGAGTGAAGGTAACTCATCTGGACG, the PBM binding z-score was -0.347.
